# Rows were chosen to be rich in hits. Some 3.5% of all compounds tested hit in one or more screens of this group.
# HSP90 inh – HSP90 refolding inhibition in rabbit reticulocyte lysate; luciferase refolding luminescence, 3 h; inhibition, % at 5.6 µM; 0.91% of 290,000 active; AID 1789;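 active means inhibition above the screen-wide mean plus 3 SD, computed separately per campaign, cut at about 16% in these data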;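 further: 0% = DMSO wells and 100% = 60 µM geldanamycin wells; inhibitors lower the luminescence because luciferase stays unfolded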
# TRAIL sens C8 – sensitizes caspase-8 expressing cells to TRAIL; 1% of 360,000 active; NB7+C8 cells + TRAIL, ATPlite viability luminescence; inhibition (viability loss, TRAIL sensitization), % at 10 µM;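 active means compounds causing at least 50% loss of cell viability in the single-dose screen, relative to plate controls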
# TROY signal inh – blocks TROY-dependent signaling in reporter cells; Q293 LMP1-TROYcd NF-kB luciferase reporter, 4 h; inhibition, % at 10 µM; 0.98% of 360,000 active;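 active means compounds whose plate-normalised and pattern-corrected inhibition of the luciferase reporter signal at the single screening dose is 50% or more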
# Platelet DG rel – modulates dense granule release in human platelets; human platelet-rich plasma, SFLLRN dense granule ATP release, luminescence; inhibition, %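 (compounds screened at 7.5 µM in platelet-rich plasma)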; 0.22% of 300,000 active; AID 1663;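 active means mean replicate score, as percent of positive control, at or above 50; inconclusive means mean below 50 but at least one replicate at or above 50; inactive means mean and every replicate below 50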
# TWEAK-Fn14 inh – inhibitors of TWEAK-Fn14 interaction signaling. TWEAK-stimulated Fn14 reporter cells, luciferase luminescence, 8 h. inhibition, % at 10 µM. 2% of 360,000 active; in the data active means inhibition above about 50%
# PPC-1+TRAIL kill – PPC-1 cancer cell killing with TRAIL present; 0.41% of 220,000 active; PPC-1 cells + TRAIL, ATPLite viability luminescence; cell killing (% activity), % at 4 µM or 5 µM;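 active means cell killing above 50% in the first pass at 4 µM, then a duplicate retest at 5 µM averaging 50% or more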;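 further: plate controls were cells with TRAIL plus DMSO for no effect and medium-only wells lacking cells for full effect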
# HSP90 confirm – confirmation of HSP90 inhibitors; shares compounds with HSP90 inh; 64% of 2,300 active; rabbit reticulocyte lysate, luciferase refolding luminescence, 3 h; inhibition, % at 5.9 µM; in the data active means inhibition above about 18%;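 further: 0% = vehicle wells and 100% = reference inhibitor wells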
# FLuc counter – firefly luciferase inhibition, HSP90 counter-screen | purified native firefly luciferase, luminescence | 48% of 2,300 active | inhibition, % at 5.9 µM | AID 1847 | shares compounds with HSP90 inh;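 active means inhibition above the mean inhibition of all tested sample wells plus 3 SD, cut at about 10% in these data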;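 further: 0% = DMSO with luciferase and 100% = wells lacking luciferase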
# Target sequence (P08659 whole entry, looked up): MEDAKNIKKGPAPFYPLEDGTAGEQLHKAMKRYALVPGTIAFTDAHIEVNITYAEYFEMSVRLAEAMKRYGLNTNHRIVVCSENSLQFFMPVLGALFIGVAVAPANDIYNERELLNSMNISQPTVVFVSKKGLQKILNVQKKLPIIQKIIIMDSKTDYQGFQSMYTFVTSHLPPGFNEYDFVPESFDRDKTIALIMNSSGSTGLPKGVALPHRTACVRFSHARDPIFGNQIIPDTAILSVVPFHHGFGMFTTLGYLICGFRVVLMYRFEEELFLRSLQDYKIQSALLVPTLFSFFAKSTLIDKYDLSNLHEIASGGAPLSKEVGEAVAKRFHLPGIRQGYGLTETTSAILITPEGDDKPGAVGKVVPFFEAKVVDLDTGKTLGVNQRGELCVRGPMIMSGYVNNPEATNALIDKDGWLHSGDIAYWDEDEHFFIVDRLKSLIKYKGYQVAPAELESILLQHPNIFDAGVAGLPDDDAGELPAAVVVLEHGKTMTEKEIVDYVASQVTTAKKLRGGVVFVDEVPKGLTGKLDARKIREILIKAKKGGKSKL
# Numbers without * were called inactive; ? = inconclusive; nt = not tested or not shown; ! = not confirmed by another sample.
SMILES,HSP90 inh,TRAIL sens C8,TROY signal inh,Platelet DG rel,TWEAK-Fn14 inh,PPC-1+TRAIL kill,HSP90 confirm,FLuc counter
O=C(O)c1cccc(S(=O)(=O)Nc2ccc([N+](=O)[O-])cc2O)c1,-2.8,8.5,17.7,4.9,-4.1,9.8,nt,nt
Nc1cc(-c2ccccc2)ccc1O,23.7*!,6.7,-1.9,-0.3,-38.5,19.7,80.1*,-17.6
Oc1ccc(Br)cc1CNc1cccc2cccnc12,25.4*,-1.2,25.8,10.2,17.4,nt,1.8,0.5
Nc1ccc2c(c1)OC1(CCCCC1)O2,0.8,13.9,0.8,-0.2,-1.1,5.3,nt,nt
[O-]/[N+](=C\c1ccncc1)c1ccc(Br)cc1,30.9*,11.7,-34.5,26.2,-15.2,9.5,97.3*,-9.6
COc1ccc(C(=O)O/N=C(\N)c2ccccc2)cc1,25.3*,84.9*,41.9,66.8*,81.5*,nt,43.0*,78.8*
O=C(CNS(=O)(=O)c1cccc(Cl)c1)Nc1ccc(-c2nc3ccccc3s2)cc1,2.4,35.6,3.4,19.3,10.9,33.3,nt,nt
COc1ccc(C(=O)CSc2ccccc2C(=O)O)cc1,31.8*,2.6,18.6,5.3,43.6,27.6,32.4*,-6.6
Cc1cc(N2CCOCC2)n2ncc(-c3ccc(Cl)cc3)c2n1,35.2*,21.2,78.7*,nt,82.4*,15.0,48.3*,55.4*
O=C(COC(=O)C1CC1)Nc1ccc(Cl)cc1Cl,nt,-4.1,-6.0,nt,0.0,nt,nt,nt
CC(C)(C)C(=O)NC(NC(=O)C(C)(C)C)c1ccc([N+](=O)[O-])cc1,-3.4,-1.2,-0.5,-13.8,-3.3,7.3,nt,nt
O=C(c1ccco1)N1CCN(C(=O)C2CCCN(S(=O)(=O)Cc3ccccc3)C2)CC1 (stereo not drawn),-1.9,3.4,-8.3,2.9,-6.7,11.9,nt,nt
Cc1ccc(N2C(=O)CC(N3CCN/C3=C3\CC/C(=C\c4ccccc4)C3=O)C2=O)cc1 (stereo not drawn),17.6*,-4.4,-12.9,-8.2,-24.0,15.6,5.7,-4.8
COCCNC(=O)C1(C)CCCN(Cc2c(C)nn(-c3ccccc3)c2C)C1 (stereo not drawn),nt,9.7,-9.2,nt,-6.9,nt,nt,nt
CCOC(=O)CC(=O)CSc1nc(-c2cccnc2)ccc1C#N,-1.2,7.6,-47.2,10.3,-43.6,5.3,nt,nt
Cc1cc(C(=O)CSc2nnc(N)s2)c(C)n1Cc1cccs1,28.5*,69.5*,-49.3,-15.7,28.9,35.7,64.8*,59.4*
COc1ccc(/C(N)=N/OC(=O)c2ccco2)cc1,41.5*,47.5,55.8*,14.2,64.1*,34.4,59.9*,42.8*
COc1ccc(-c2nc3c(Cl)cc(C(F)(F)F)cn3c2Cc2cccc(F)c2)cc1OC,nt,20.9,3.2,nt,2.4,nt,nt,nt
C#CCOCCOCCOCCNc1nc(N2CCN(C(=O)CCCCCCCCCCNC(=O)[C@H]([C@@H](C)CC)n3cc(CCCCN=C(N)N)nn3)CC2)nc(N2CCN(C(=O)CCCCCCCCCCNC(=O)[C@H](CO)n3cc(CCCCCN)nn3)CC2)n1,nt,40.4,20.9,nt,-0.3,nt,nt,nt
O=C(Nc1ccc2cn[nH]c2c1)c1c(Cl)cccc1Cl,4.3,12.8,-7.6,-6.5,6.7,-4.6,nt,nt
O=C(Nc1ccc(N2CCCCC2)c(S(=O)(=O)Nc2ccccc2Cl)c1)c1cccnc1,nt,4.4,30.1,nt,32.8,nt,nt,nt
CC(C)(C)c1ccc(OCc2ccc(C(=O)Nc3cccnc3)o2)cc1,26.2*,39.2,32.4,-3.6,17.8,nt,22.6*,-5.7
Cc1nn(C)cc1C(=O)Nc1ccc2c(c1)OCCO2,18.6*,-12.7,41.4,-5.3,66.5*,nt,20.8*,9.0
Cc1cccc(C(=O)Nc2nc(C)c(C(=O)Nc3ccc4c(c3)CCC4)s2)c1,79.7*,-42.9,7.7,4.6,52.0*,20.5,82.9*,15.1*
CCOc1ccc(CCNC(=O)C2CCN(c3nn4c(=O)cc(C)nc4s3)CC2)cc1,17.6*,31.6,19.1,nt,-12.1,21.2,-9.4,-11.9
O=C(O)c1cc(N/N=C/c2cccs2)ccc1Cl,23.9*,nt,nt,6.4,nt,-5.3,66.5*,20.8*
COc1ccccc1N1CCN(/N=C/c2ccc(C(=O)O)cc2)CC1,46.4*,8.2,-50.5,-3.8,31.4,nt,60.4*,38.8*
